According to PubChem BioAssay (EPA / NIEHS):
Where “and” joins values, the source holds several entries; their conditions need not be identical. Equal values may be shown once. Inconclusive results are not listed. Where a structure was tested more than once in an assay, its records may differ in their call. Calls of active or inactive are those of the source. The calls were made as follows, unless noted: active = hit-call score of the fitted dose curve at least 0.9, where 1 is the maximum; inactive = score below 0.9.

Columns and labels:
[1] = read-out: Monokine induced gamma interferon (MIG), CXCL9 (gene 4283); assay: BSK_3C_MIG: BioMAP Diversity Plus: 3C Assay for Monokine induced gamma interferon (MIG) Biomarker Activity (AID 2283021); conditions: primary human endothelial cells (HUVEC); actives raise or lower the signal;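 as to AC50: MIG protein level measured by immunoassay in the treated endothelial cultures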
Summary of the method: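 ELISA measurement of MIG in human umbilical vein endothelial cells 24 h after treatment. Cytotoxicity tracked by SRB staining in parallel cultures; gain or loss of signal fitted relative to DMSO.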

[2] = BSK_3C_SRB: Viability Assessment in the BioMAP Diversity Plus: 3C Assay (AID 2283023); conditions: primary human endothelial cells (HUVEC);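 also: fitted both ways against DMSO so a hit may be signal rise or drop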
Summary of the method: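 Absorbance at 560 nm of sulforhodamine B-stained (0.1%) total protein served as a cytotoxicity readout in human umbilical vein endothelial cells, 24 h after chemical treatment. Signal was fitted bidirectionally relative to DMSO.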

[3] = read-out: Matrix Metallopeptidase 1 (MMP1), MMP1 (gene 4312); assay: BSK_BE3C_MMP1: BioMAP Diversity Plus: BE3C Assay for Matrix Metallopeptidase 1 (MMP1) Biomarker Activity (AID 2283024); conditions: primary human bronchial epithelial cells; actives raise or lower the signal
Summary of the method: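 ELISA measurement of MMP-1 after 24 h compound exposure of primary human bronchial epithelial cells. Changes in either direction fitted relative to DMSO; parallel SRB staining checked overt cytotoxicity.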

[4] = BSK_3C_Vis: BioMAP Diversity Plus: 3C Assay for Morphology Visualization (AID 2283025); conditions: primary human endothelial cells (HUVEC);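 also: fitted both ways so gain or loss versus DMSO counts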;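 as to AC50: light microscopy image of cell morphology used as background control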
Summary of the method: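 Light-microscopy visualization of HUVEC cultures at 24 h post-treatment, with DMSO as baseline for bidirectional fitting.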

[5] = read-out: Pselectin, SELP (gene 6403); assay: BSK_4H_Pselectin: BioMAP Diversity Plus: 4H Assay for Pselectin Biomarker Activity (AID 2283026); conditions: primary human endothelial cells (HUVEC); actives raise or lower the signal
Summary of the method: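 ELISA of surface P-selectin on HUVEC, 24 h after dosing, with parallel SRB staining (0.1% after 10% TCA fixation, 560 nm) for overt cytotoxicity. Activity fitted in both directions relative to DMSO.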

[6] = BSK_4H_SRB: Viability Assessment in the BioMAP Diversity Plus: 4H Assay (AID 2283027); conditions: primary human endothelial cells (HUVEC);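 also: cells exposed to compound for 24 h before staining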;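 as to AC50: curves fitted both ways versus DMSO so AC50 may be loss or gain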
Summary of the method: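 Cytotoxicity read-out in primary human endothelial cells: after 24 h compound exposure, cells were TCA-fixed (10%), stained with 0.1% SRB and absorbance taken at 560 nm. Values fitted in both directions relative to DMSO.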

[7] = read-out: Thrombomodulin, THBD (gene 7056); assay: BSK_3C_Thrombomodulin: BioMAP Diversity Plus: 3C Assay for Thrombomodulin Biomarker Activity (AID 2283029); conditions: primary human endothelial cells (HUVEC); actives raise or lower the signal
Summary of the method: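 ELISA measurement of thrombomodulin on HUVEC surface 24 h after chemical dosing; activity fitted in both directions relative to DMSO vehicle.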

[8] = read-out: Urokinase-type plasminogen activator receptor (uPAR), PLAUR (gene 5329); assay: BSK_4H_uPAR: BioMAP Diversity Plus: 4H Assay for Urokinase-type plasminogen activator receptor (uPAR) Biomarker Activity (AID 2283030); conditions: primary human endothelial cells (HUVEC); actives raise or lower the signal
Summary of the method: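 Cell-surface uPAR ELISA signal, measured 24 h after dosing human umbilical vein endothelial cells, was analyzed with bidirectional fitting relative to DMSO. Parallel SRB staining of total protein tracked overt cytotoxicity.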

[9] = read-out: Vascular endothelial growth factor receptor 2 (Homo sapiens) (UniProt P35968); assay: BSK_4H_VEGFRII: BioMAP Diversity Plus: 4H Assay for Vascular endothelial growth factor receptor 2 (VEGFR2) Biomarker Activity (AID 2283031); conditions: primary human endothelial cells (HUVEC); actives raise or lower the signal;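 as to AC50: cell-surface VEGFR2 protein level quantified by ELISA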
Summary of the method: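 ELISA read-out of VEGFRII in primary human umbilical vein endothelium, taken 24 h after chemical treatment. Responses are expressed relative to DMSO, with bidirectional fitting.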

[10] = read-out: Human Leukocyte Antigen - DR isotype (HLADR), HLA-DRA (gene 3122); assay: BSK_BE3C_HLADR: BioMAP Diversity Plus: BE3C Assay for Human Leukocyte Antigen - DR isotype (HLADR) Biomarker Activity (AID 2283032); conditions: primary human bronchial epithelial cells; actives raise or lower the signal
Summary of the method: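 Cell-surface HLA-DR ELISA readout at 24 h after dosing in the BE3C primary human lung bronchial epithelial system; gain or loss of signal against DMSO, with parallel sulforhodamine B staining of total protein for overt cytotoxicity.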

[11] = read-out: Vascular cell adhesion molecule 1 (VCAM1), VCAM1 (gene 7412); assay: BSK_4H_VCAM1: BioMAP Diversity Plus: 4H Assay for Vascular cell adhesion molecule 1 (VCAM1) Biomarker Activity (AID 2283033); conditions: primary human endothelial cells (HUVEC); actives raise or lower the signal
Summary of the method: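 VCAM-1 ELISA read 24 h after chemical dosing of HUVEC in the BioMAP 4H system, with gain or loss of signal fitted relative to DMSO. Parallel SRB staining (560 nm) checked overt cytotoxicity.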

[12] = read-out: Interferon-gamma inducible Protein 10 (IP10), CXCL10 (gene 3627); assay: BSK_BE3C_IP10: BioMAP Diversity Plus: BE3C Assay for Interferon-gamma inducible Protein 10 (IP10) Biomarker Activity (AID 2283034); conditions: primary human bronchial epithelial cells; actives raise or lower the signal
Summary of the method: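 IP-10 quantified by ELISA in human primary bronchial epithelial cell cultures at 24 hours post-dosing. Gain or loss of signal fitted relative to DMSO; parallel SRB staining assessed overt cytotoxicity.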

[13] = read-out: Monokine induced gamma interferon (MIG), CXCL9 (gene 4283); assay: BSK_BE3C_MIG: BioMAP Diversity Plus: BE3C Assay for Monokine induced gamma interferon (MIG) Biomarker Activity (AID 2283035); conditions: primary human bronchial epithelial cells; actives raise or lower the signal
Summary of the method: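 ELISA quantified MIG after 24 h exposure of primary bronchial epithelial cultures, analysed in both directions relative to DMSO. Cytotoxicity tracked in parallel cultures by sulforhodamine B staining.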

[14] = read-out: Transforming growth factor beta 1 (TGFb1), TGFB1 (gene 7040); assay: BSK_BE3C_TGFb1: BioMAP Diversity Plus: BE3C Assay for Transforming growth factor beta 1 (TGFb1) Biomarker Activity (AID 2283036); conditions: primary human bronchial epithelial cells; actives raise or lower the signal
Summary of the method: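 ELISA readout of TGF-b1 from human lung bronchial epithelial primary cells, taken 24 h post-treatment. Gain or loss of signal fitted relative to DMSO baseline, with parallel SRB staining for overt cytotoxicity.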

[15] = read-out: Plasminogen activator inhibitor-1 (PAI1), SERPINE1 (gene 5054); assay: BSK_BE3C_PAI1: BioMAP Diversity Plus: BE3C Assay for Plasminogen activator inhibitor-1 (PAI1) Biomarker Activity (AID 2283037); conditions: primary human bronchial epithelial cells; actives raise or lower the signal
Summary of the method: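 PAI-1 was measured by ELISA in human primary bronchial epithelial cultures 24 h after chemical dosing, with cytotoxicity checked by SRB total-protein staining in parallel cultures. Activity was fitted in both directions relative to DMSO.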

[16] = read-out: urokinase plasminogen activator (uPA), PLAU (gene 5328); assay: BSK_BE3C_uPA: BioMAP Diversity Plus: BE3C Assay for urokinase plasminogen activator (uPA) Biomarker Activity (AID 2283038); conditions: primary human bronchial epithelial cells; actives raise or lower the signal
Summary of the method: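 Bronchial epithelial cells (human, primary); chemical 24 h; uPA by ELISA; bidirectional fit vs DMSO. SRB (0.1%, after 10% TCA fixation, 560 nm) in parallel cultures for cytotoxicity.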

[17] = read-out: Urokinase-type plasminogen activator receptor (uPAR), PLAUR (gene 5329); assay: BSK_BE3C_uPAR: BioMAP Diversity Plus: BE3C Assay for Urokinase-type plasminogen activator receptor (uPAR) Biomarker Activity (AID 2283039); conditions: primary human bronchial epithelial cells; actives raise or lower the signal
Summary of the method: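 uPAR levels were measured by ELISA after 24 h compound treatment of primary human bronchial epithelial cells, fitted in both directions relative to DMSO. Parallel SRB staining served as the cytotoxicity read-out.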

[18] = read-out: Interleukin-6 (IL6), IL6 (gene 3569); assay: BSK_CASM3C_IL6: BioMAP Diversity Plus: CASM3C Assay for Interleukin-6 (IL6) Biomarker Activity for (AID 2283040); conditions: primary human coronary artery smooth muscle cells; actives raise or lower the signal
[19] = biological target: human Vitamin D Receptor (VDR), VDR (gene 7421) (UniProt P11473); assay: ATG_VDR_TRANS: Attagene TRANS-FACTORIAL HepG2 Assay for human Vitamin D Receptor (VDR) (AID 2283022; active = hit-call score of the fitted dose curve at least 0.9, where 1 is the maximum)
Summary of the method: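 Steps: transfect HepG2 with GAL4-UAS-driven reporter constructs; dose compounds 24 h; isolate RNA, reverse-transcribe, PCR-amplify with 6-FAM-labelled primer extension and HpaI digestion; quantify fragments by capillary electrophoresis relative to DMSO.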

[20] = BSK_BE3C_SRB: Viability Assessment in the BioMAP Diversity Plus: BE3C Assay (AID 2283028); conditions: primary human bronchial epithelial cells
Summary of the method: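 Cells (human bronchial epithelial, primary) are treated with chemicals, and after 24 h the parallel cultures are fixed in 10% TCA. These are then stained with 0.1% SRB and read at 560 nm. Gain or loss of signal is fitted relative to DMSO.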

Measured: AC50

Sequence of human Vitamin D Receptor (VDR), VDR (gene 7421) (P11473 whole entry, looked up, the tested form may be a part): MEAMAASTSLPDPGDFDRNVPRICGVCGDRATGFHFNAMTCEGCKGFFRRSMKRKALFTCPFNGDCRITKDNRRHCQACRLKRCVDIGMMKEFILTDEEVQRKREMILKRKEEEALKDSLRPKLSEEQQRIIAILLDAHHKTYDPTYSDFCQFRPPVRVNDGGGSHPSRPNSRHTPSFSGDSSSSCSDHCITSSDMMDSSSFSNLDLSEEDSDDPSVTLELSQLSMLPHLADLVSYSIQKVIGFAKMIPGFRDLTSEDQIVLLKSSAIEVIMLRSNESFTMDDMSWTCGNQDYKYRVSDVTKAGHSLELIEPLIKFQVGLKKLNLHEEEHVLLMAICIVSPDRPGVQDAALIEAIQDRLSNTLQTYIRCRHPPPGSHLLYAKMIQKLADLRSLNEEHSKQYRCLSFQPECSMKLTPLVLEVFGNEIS

O=C1c2ccccc2C(=O)c2c(O)ccc(O)c21
active: [4] 13.6 µM | [8] 6.4 µM
not listed: [19] | [20]
inactive: all other assays above

O=C1OC2(c3ccccc31)c1ccc(O)c(Br)c1Oc1c2ccc(O)c1Br
active: [4] 37.5 µM | [5] 20 µM | [8] 20 µM | [9] 13.7 µM | [10] 10.3 µM | [11] 20 µM | [14] 3.97 µM
not listed: [7] | [20]
inactive: all other assays above

CC1(C)CCC[C@]2(C)[C@H]3CCO[C@]3(C)CC[C@@H]12
inactive: [1] | [19] | [3] | [5] | [8] | [9] | [11] | [12] | [13] | [15] | [16] | [17]
active: [1] 34.9 µM | [2] 34.9 µM and 39.2 µM | [5] 33.4 µM | [6] 32.1 µM and 33.9 µM | [8] 34.2 µM | [9] 31.9 µM | [10] 23.9 µM and 28.6 µM | [11] 30.4 µM | [15] 36.4 µM | [16] 26.2 µM | [18] 31.5 µM and 16.6 µM

CN(C)C(=O)Nc1ccc(Oc2ccc(Cl)cc2)cc1
active: [14] 3.97 µM | [18] 0.0427 µM
not listed: [7] | [20]
inactive: all other assays above

O=C1OC[C@H](Cc2cccc(O)c2)[C@H]1Cc1cccc(O)c1
not listed: [7] | [20]
inactive: all other assays above

O=C(Nc1ccc2c(O)c(N=Nc3ccc(N=Nc4ccc(S(=O)(=O)O)cc4)cc3)c(S(=O)(=O)O)cc2c1)c1ccccc1
active: [3] 16 µM and 10.4 µM
not listed: [4] | [14] | [20]
inactive: all other assays above

CCCCN(CCCC)C(=O)N(CCCC)CCCC
active: [1] 12.5 µM | [2] 7.99 µM | [3] 20 µM | [4] 2.98 µM | [5] 12.2 µM | [6] 8.59 µM | [8] 7.82 µM | [9] 23.7 µM | [10] 12.5 µM | [11] 23.7 µM | [12] 9.08 µM | [13] 20 µM | [14] 5.38 µM | [15] 9.25 µM | [16] 9.69 µM | [17] 7.37 µM | [18] 20 µM
inactive: [19]

CC(C=O)Cc1ccc(C(C)(C)C)cc1 (stereo not drawn)
inactive: [1] | [19] | [3] | [13] | [14] | [15] | [16] | [17]
active: [2] 31.2 µM | [4] 37.8 µM | [5] 31.1 µM | [6] 30.1 µM | [8] 29.7 µM | [9] 32.9 µM | [10] 28.9 µM | [11] 34.5 µM | [12] 29.7 µM | [18] 28.5 µM

CCCCCCCCCCCCCCCC(=O)OC/C=C(C)/C=C/C=C(C)/C=C/C1=C(C)CCCC1(C)C
active: [2] 29.5 µM | [4] 38.9 µM
not listed: [7] | [19]
inactive: all other assays above

CSCCC=O
not listed: [7] | [20]
inactive: all other assays above

CN(c1nccc(=O)[nH]1)C1CCN(c2nc3ccccc3n2Cc2ccc(F)cc2)CC1
active: [3] 0.00777 µM | [5] 0.00777 µM | [11] 0.0185 µM
not listed: [19]
inactive: all other assays above
